Results as given in PubChem BioAssay (NCI).
About 83,000 compounds went through this panel and 20% of them were active in at least one assay; those are over-represented in the sample as a whole.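 Values shown are percent growth following 48 h exposure of cells in 96-well plates to a single concentration of compound; below 10 was considered active.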 A number with no mark means an inactive call. Activity calls are given as the source filed them.

Assays:
Assay in all cases: NCI-60 one-dose screen, 48 h (100 = growth as untreated, 0 = no growth, -100 = all killed)
Conditions in all cases: 10 µM unless noted
SR leukemia = tested on: SR leukemia
RPMI-8226 leukemia = tested on: RPMI-8226 leukemia
OVCAR-8 ovarian = tested on: OVCAR-8 ovarian
OVCAR-5 ovarian = tested on: OVCAR-5 ovarian
OVCAR-4 ovarian = tested on: OVCAR-4 ovarian
SK-OV-3 ovarian = tested on: SK-OV-3 ovarian
IGROV1 ovarian = tested on: IGROV1 ovarian
OVCAR-3 ovarian = tested on: OVCAR-3 ovarian
HS 578T breast = tested on: HS 578T breast
NCI/ADR-RES ovarian = tested on: NCI/ADR-RES ovarian

Row | Compound | growth (SR leukemia) | growth (RPMI-8226 leukemia) | growth (OVCAR-8 ovarian) | growth (OVCAR-5 ovarian) | growth (OVCAR-4 ovarian) | growth (SK-OV-3 ovarian) | growth (IGROV1 ovarian) | growth (OVCAR-3 ovarian) | growth (HS 578T breast) | growth (NCI/ADR-RES ovarian)
1 | CCN(CC)CCC(=O)Nc1ccc(Cn2nnc3c2C(=O)c2nnn(Cc4ccc(NC(=O)CCN(CC)CC)cc4)c2C3=O)cc1 | -18.9% (active) | -16.6% (active) | -35.6% (active) | -19.1% (active) | -72.7% (active) | -8.54% (active) | -55.6% (active) | -16.2% (active) | 14.2% | 99.3%
2 | O=C(CCCCN1CCOCC1)Nc1ccc(Cn2nnc3c2C(=O)c2nnn(Cc4ccc(NC(=O)CCCCN5CCOCC5)cc4)c2C3=O)cc1 | -22.2% (active) | -18% (active) | -36.2% (active) | -23% (active) | -73.9% (active) | -68.2% (active) | -68.3% (active) | -58.2% (active) | 12.5% | 11%
3 | CC1=C(NCCN2CCCC2)C(=O)c2c(OCc3ccc(C(F)(F)F)cc3)cccc2C1=O | -15.7% (active) | 29.7% | 77% | 90.1% | 84.7% | 95.6% | 89.1% | 83.6% | 87.6% | 87.5%
4 | COc1nc2c(cc1S(=O)(=O)c1ccccc1)CCc1c-2cnn1-c1ccc(Cl)cc1 | 80.7% | 93.3% | 104% | 85.5% | 90.4% | 95.5% | 100% | 111% | 82% | 89.9%
5 | CCCCCCCCCc1cc(CN2CCCCC2)c(O)c(CN2CCCCC2)c1 | 7.18% (active) | 23.7% | 76.6% | 59.8% | 41.3% | 78.3% | 75.9% | 41.9% | 72.7% | 58.3%
6 | Nc1nc2ccc(-c3nc4ccc5[nH]ncc5c4c4c3CCC4)cc2s1 | 20.7% | -49% (active) | 28.6% | 47.6% | 19.3% | -21.7% (active) | 21.4% | 39.4% | 7.12% (active) | 27.8%
7 | COc1ccc(/C=N\NC(=O)CN2CCN(c3cc4c(cc3F)c(=O)c(C(=O)N/N=C/c3ccc(OC)cc3)cn4C3CC3)CC2)cc1 | 72.1% | 69.4% | 92.2% | 122% | 80.7% | 112% | 72% | 85.2% | 92.4% | 88.2%
8 | C=C1C(=O)O[C@H]2[C@H]1CC/C(Cn1cc(Cn3ccc4ccccc43)nn1)=C\CC[C@@]1(C)O[C@@H]21 | -18.4% (active) | -34.6% (active) | 11% | 71.5% | 45.4% | 101% | 47.8% | -59.7% (active) | 69.4% | 77.9%
9 | CN1CCN(Cc2ccc(NC(=O)c3cncc(C#Cc4cncc5nccnc45)c3)cc2C(F)(F)F)CC1 | 63.7% | 36.9% | 62.1% | 36.4% | 38.9% | 74.7% | 22.2% | 69.9% | 39.6% | 72.4%
10 | O=[N+]([O-])c1cccc(-c2nc3sccn3c2-c2ccnc(NCCCNS(=O)(=O)c3ccc(Br)cc3)n2)c1 | 51.8% | 9.86% (active) | 28.2% | 114% | 32.7% | 92.5% | 41.6% | 51.2% | 87.7% | 23.1%
11 | COc1ccc(/C=C/C(=O)c2c(O)c(C)c(O)c3c2OC2=CC(O)=C(C(C)=O)C(=O)[C@]23C)cc1 | -17.6% (active) | -28.9% (active) | -14.9% (active) | 7.96% (active) | 12.1% | -24.9% (active) | -8.12% (active) | -20.5% (active) | -9.2% (active) | -13.5% (active)
12 | O=C(/C=C/c1ccc(Cl)cc1)/C=C/c1cc2ccccc2[nH]c1=O | 1.79% (active) | -22.2% (active) | -11.5% (active) | 128% | 84.1% | 99.9% | 78.8% | 15.9% | 91.2% | 86%
13 | C=C1C(=O)O[C@H]2[C@H]1CC/C(Cn1cc(Cn3ccc4cc(Cl)ccc43)nn1)=C\CC[C@@]1(C)O[C@@H]21 | -27% (active) | -42.3% (active) | -38.8% (active) | 69.5% | 14.3% | 85.9% | 2.27% (active) | -91.2% (active) | 52.1% | 50.6%
14 | COc1c2ccccc2c(OC)c2[nH]c(=O)ccc12 | 22.2% | 55.2% | 87% | 75.4% | 60.4% | 92.6% | 81.5% | 59.2% | 32.8% | 57.6%
15 | c1c2c(cc3c1OCO3)Cc1cc3c(cc1Cc1cc4c(cc1C2)OCO4)OCO3 | 91.9% | 111% | 101% | 102% | 98.3% | 101% | 104% | 123% | 104% | 113%
16 | C[C@@H]1CCC2=C(CCC[C@]2(C)C(=O)O)[C@@]1(C)CCc1ccoc1 | 97.6% | 92.9% | 94.2% | 112% | 109% | 99.1% | 99.8% | 101% | 88% | 98.7%
17 | C#Cc1nc2ccccc2c(=O)[nH]1 | 2.53% (active) | -22.2% (active) | -31.3% (active) | -44.7% (active) | -74.4% (active) | 49.6% | -66.2% (active) | -82.3% (active) | -4.79% (active) | -2.94% (active)
18 | O=C(Nc1ccc(Oc2ccc(F)cc2)c(Cl)c1)c1cccnc1 | 75.1% | 87.3% | 98.6% | 99.9% | 85.2% | 110% | 95.4% | 85.8% | 91.5% | 85.1%
19 | CCOC(=O)c1c2c(n3ccc(NC(=O)CCN4CCCCC4)cc13)C(=O)c1ncccc1C2=O | -46.6% (active) | -6.64% (active) | -27% (active) | -58.9% (active) | -13.5% (active) | 26.2% | 35.1% | -10.9% (active) | 40.2% | 36.8%
20 | O=C(O)c1ccccc1Nc1cccc(S(F)(F)(F)(F)F)c1 | 99.1% | 100% | 98.9% | 115% | 102% | 87.4% | 99.8% | 95% | 99.2% | 106%
21 | O=C(CN1CCN(c2cc3c(cc2F)c(=O)c(C(=O)O)cn3C2CC2)CC1)Nc1nc(-c2ccc(Cl)cc2)cs1 | 29.3% | 1.14% (active) | 13.2% | 51.7% | 67.7% | 21.1% | 38.6% | 14.2% | 32.2% | 56.9%
22 | Cc1cccc(NC(=O)c2sc3nc4c(cc3c2N)C(=O)CCC4)c1 | 26.2% | 31.6% | 52.2% | 44.6% | 40.1% | 35.3% | -4.52% (active) | 7.66% (active) | 18.6% | 17.4%
23 | NC(=S)N/N=C/c1ccc(OCc2ccccc2)cc1 | 62.8% | 1.94% (active) | 78.2% | 89.7% | 44.8% | 80% | 52.8% | 62.1% | 81.2% | 83.7%
24 | N#CC1=C(N)Oc2c(ccc3ccccc23)C1c1cccs1 (stereo not given) | -11.2% (active) | -17.3% (active) | 17.2% | 34.9% | 12.6% | 5.5% (active) | 60.3% | -38.8% (active) | 22.3% | 14.5%
25 | COc1cc(/C=N/N(C)C)ccc1O | 93% | 92.4% | 96.1% | 106% | 115% | 97.1% | 104% | 109% | 87.3% | 107%
26 | CN1CCCCC1CCN1c2ccccc2Sc2ccc(Br)cc21 (stereo not given) | -32% (active) | 46% | 62.3% | 85.9% | 59.4% | 69.6% | 35.9% | 77.9% | 81% | 73.2%
27 | Nc1ccc2c(c1)C(=O)NC2=O | 40.7% | 84.1% | 106% | 92.8% | 82.8% | 100% | 113% | 105% | 93.5% | 95.2%
